Results: PubChem BioAssay (NCI)
The panel holds about 83,000 compounds, 20% with a hit somewhere; the sample as a whole holds those more often.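 96-well plates, one dose, 48 hours. Percent growth reported; active if below 10.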 Unmarked numbers belong to inactive results. The source made the active and inactive calls.

Assays:
Experiment in all cases: NCI-60 one-dose screen, 48 h (100 = growth as untreated, 0 = no growth, -100 = all killed)
Settings in all cases: 10 µM unless noted
[1] = test system: SR leukemia
[2] = test system: RPMI-8226 leukemia
[3] = test system: OVCAR-8 ovarian
[4] = test system: OVCAR-5 ovarian
[5] = test system: OVCAR-4 ovarian
[6] = test system: SK-OV-3 ovarian
[7] = test system: IGROV1 ovarian
[8] = test system: OVCAR-3 ovarian
[9] = test system: HS 578T breast
[10] = test system: NCI/ADR-RES ovarian

CCOC(=O)c1cnc2c(-c3ccc(Cl)c(Cl)c3)cnn2c1
growth [1]: 23.1%
growth [2]: 87.7%
growth [3]: 93.6%
growth [4]: 99.8%
growth [5]: 98.8%
growth [6]: 90.8%
growth [7]: 79.1%
growth [8]: 70.8%
growth [9]: 82.6%

CCOC(=O)C1=C(C)NC(C)=C(C(=O)OCc2ccccc2)C1c1cccc(C#N)c1 (stereo not given)
growth [1]: 21.7%
growth [2]: 32.3%
growth [3]: 48%
growth [4]: 61.3%
growth [5]: 71.5%
growth [6]: 75.1%
growth [7]: 42.1%
growth [8]: 23.6%
growth [9]: 40.2%

CC(=C(c1ccc(OCCCN(C)C)cc1)c1ccc(OCCCN(C)C)cc1)c1ccc(Cl)cc1
growth [1]: 21.7%
growth [2]: 79.3%
growth [3]: 100%
growth [4]: 100%
growth [5]: 108%
growth [6]: 103%
growth [7]: 87.1%
growth [8]: 91.1%
growth [9]: 81.8%
growth [10]: 95.2%

CC(C)NC(=O)c1cc(-c2ccc(NC(=O)Nc3ccc(F)c(C(F)(F)F)c3)cc2)nc2cccnc12
growth [1]: 81.6%
growth [2]: 89.8%
growth [3]: 79.5%
growth [4]: 113%
growth [5]: 92.3%
growth [6]: 105%
growth [7]: 110%
growth [8]: 109%
growth [9]: 87.6%
growth [10]: 98.2%

Cc1ccc(NC2=C(Cl)C(=O)c3nc(C)ccc3C2=O)c(C)c1
growth [1]: 10.3%
growth [2]: -10.4% (active)
growth [3]: 28.3%
growth [4]: -1.15% (active)
growth [5]: -96.5% (active)
growth [6]: 117%
growth [7]: -58.8% (active)
growth [8]: -98.6% (active)
growth [9]: 6.94% (active)
growth [10]: 4.37% (active)

COc1ccc2c(c1)c(-c1nc(N)nnc1-c1c[nH]c3ccccc13)cn2C
growth [1]: 14.8%
growth [2]: 41.8%
growth [3]: 51.3%
growth [4]: 72.2%
growth [5]: 66.4%
growth [6]: 63%
growth [7]: 30.5%
growth [8]: 19.7%
growth [9]: 35.3%
growth [10]: 49.8%

Cc1ccc(/C(N)=N/C(N)=N/c2nc3ccccc3s2)cc1
growth [1]: 21.1%
growth [2]: 78.3%
growth [3]: 78.8%
growth [4]: 111%
growth [5]: 105%
growth [6]: 134%
growth [7]: 67.3%
growth [8]: 106%
growth [9]: 112%
growth [10]: 31.1%

C#Cc1cc(C(=O)Nc2ccc(CNCCN3CCOCC3)c(C(F)(F)F)c2)ccc1C
growth [1]: 67.8%
growth [2]: 74.5%
growth [3]: 105%
growth [4]: 98.6%
growth [5]: 79.1%
growth [6]: 94.1%
growth [7]: 101%
growth [8]: 94.1%
growth [9]: 81.4%
growth [10]: 94.3%

CC(=O)OCCCCN1C=C/C(=C\C(=O)n2ccc3ccccc32)c2ccccc21
growth [1]: 88.7%
growth [2]: 98.3%
growth [3]: 102%
growth [4]: 102%
growth [5]: 85.5%
growth [6]: 97.6%
growth [7]: 83.3%
growth [8]: 100%
growth [9]: 102%

Cc1ccc(C)c(NC2=C(Cl)C(=O)c3nc(C)ccc3C2=O)c1
growth [1]: 1.99% (active)
growth [2]: -41.9% (active)
growth [3]: 9.92% (active)
growth [4]: -71.8% (active)
growth [5]: -96% (active)
growth [6]: 93%
growth [7]: -66.8% (active)
growth [8]: -97.4% (active)
growth [9]: -24.8% (active)

Cn1cc(C2=C(c3coc4cc(Br)ccc34)C(=O)NC2=O)c2ccccc21
growth [1]: 29.5%
growth [2]: 98.9%
growth [3]: 87.2%
growth [4]: 113%
growth [5]: 100%
growth [6]: 53.5%
growth [7]: 64.7%
growth [8]: 72.7%
growth [9]: 52.8%
growth [10]: 59.2%

COc1cc(C(C)=C(c2ccc(OCCN(C)C)cc2)c2ccc(OCCN(C)C)cc2)ccc1F
growth [1]: 99.2%
growth [2]: 107%
growth [3]: 104%
growth [4]: 103%
growth [5]: 108%
growth [6]: 102%
growth [7]: 105%
growth [8]: 109%
growth [9]: 101%

COc1cc2oc(-c3cccc(NC(=O)c4cccc([N+](=O)[O-])c4)c3)cc(=O)c2c(OC)c1OC
growth [1]: 55.2%
growth [2]: 48.8%
growth [3]: 6.56% (active)
growth [4]: 72.1%
growth [5]: 37.6%
growth [6]: 85.9%
growth [7]: 64.6%
growth [8]: 59%
growth [9]: -10.3% (active)
growth [10]: 34.6%

C#CCN(C)CCCOc1ccc(NC(=O)CCCCCCC(=O)NO)cc1Cl
growth [1]: 13.7%
growth [2]: 0.211% (active)
growth [3]: 17.7%
growth [4]: 12.8%
growth [5]: 41.9%
growth [6]: 18.2%
growth [7]: 17%
growth [8]: 27.8%
growth [9]: 19.7%
growth [10]: 65.4%

CC1CC(=O)C2=C(C1)Nc1ccc(Br)cc1CC2c1c[nH]c2ccc(Br)cc12 (stereo not given)
growth [1]: 29.7%
growth [2]: 42.8%
growth [3]: 66.2%
growth [4]: 82%
growth [5]: 74.4%
growth [6]: 77.3%
growth [7]: 32.9%
growth [8]: 42.1%
growth [9]: 58%
growth [10]: 26.6%

O=C(CCCCCCNC(=O)C(O)(O)C(F)(F)F)Nc1ncc(-c2ccc(Br)cc2)s1
growth [1]: 8.24% (active)
growth [2]: 11.2%
growth [3]: 1.13% (active)
growth [4]: -2.49% (active)
growth [5]: 21.8%
growth [6]: -14.6% (active)
growth [7]: -21.8% (active)
growth [8]: -58.1% (active)
growth [9]: 16.6%
growth [10]: -4.64% (active)

C#CCOc1ccccc1C(OC(=O)c1ccccc1)C(=O)NC(C)(C)C(C)(C)C (stereo not given)
growth [1]: 64.7%
growth [2]: 74%
growth [3]: 89.3%
growth [4]: 102%
growth [5]: 85.9%
growth [6]: 95.8%
growth [7]: 68.9%
growth [8]: 99.9%
growth [9]: 91.1%
growth [10]: 87%

CN1c2ccccc2Sc2cc(/C=N/Nc3ccnc4cc(Cl)ccc34)ccc21
growth [1]: -1.36% (active)
growth [2]: 46.3%
growth [3]: 60.5%
growth [4]: 106%
growth [5]: 94%
growth [6]: 102%
growth [7]: 104%
growth [8]: 90.8%
growth [9]: 105%
growth [10]: 12.6%

CC1(C)CC[C@]23CC[C@]4(C)[C@H](CC[C@@H]5[C@@]6(C)CC[C@H](N)C(C)(C)[C@@H]6CC[C@]54C)[C@H]2[C@H]1OC3
growth [1]: -22.5% (active)
growth [2]: -24.1% (active)
growth [3]: 85.6%
growth [4]: 112%
growth [5]: 96.7%
growth [6]: 101%
growth [7]: 69.9%
growth [8]: 70.2%
growth [9]: 94.4%
growth [10]: 2.93% (active)

Cc1ccc2c(n1)C(=O)C(Cl)=C(Nc1ccccc1C(=O)OC(C)(C)C)C2=O
growth [1]: -30.8% (active)
growth [2]: -31.8% (active)
growth [3]: 66.8%
growth [4]: 139%
growth [5]: -45.3% (active)
growth [6]: 105%
growth [7]: 59.6%
growth [8]: -63.6% (active)
growth [9]: 84.1%
growth [10]: 64.2%

COc1cc(-c2nc(-c3ccccc3)[nH]c2-c2ccnc(NCCCNS(=O)(=O)c3cccc(F)c3)n2)ccc1F
growth [1]: 77.1%
growth [2]: 62.4%
growth [3]: 86%
growth [4]: 118%
growth [5]: 104%
growth [6]: 136%
growth [7]: -69.7% (active)
growth [8]: 109%
growth [9]: 103%
growth [10]: 92.1%

CCOC(=O)c1c(NC(=O)c2cccc(C(F)(F)F)c2)sc2c3c(ccc12)OCN(C)C3
growth [1]: -41.7% (active)
growth [2]: -47.6% (active)
growth [3]: -41.6% (active)
growth [4]: -14% (active)
growth [5]: -44.2% (active)
growth [6]: 75.7%
growth [7]: -78.7% (active)
growth [8]: -44.7% (active)
growth [9]: 38.4%
growth [10]: -54.3% (active)

C#C[C@]1(O)CC[C@H]2[C@@H]3CC=C4c5sc(Nc6cc(Cl)ccc6OC)nc5CC[C@]4(C)[C@H]3CC[C@@]21C
growth [1]: 3.9% (active)
growth [2]: -35.1% (active)
growth [3]: 52.5%
growth [4]: 67.5%
growth [5]: 52.5%
growth [6]: -6.24% (active)
growth [7]: 43.5%
growth [8]: 25.3%
growth [9]: -7.86% (active)
growth [10]: 56.4%

Cc1[nH]c(C(=O)Nc2ccc(C(=O)NCC3CCNCC3)cc2OC(C)C)c(Cl)c1Cl
growth [1]: -0.735% (active)
growth [2]: 42.3%
growth [3]: 86.6%
growth [4]: 84.9%
growth [5]: 89.5%
growth [6]: 97.3%
growth [7]: 54.4%
growth [8]: 85.6%
growth [9]: 69.1%
growth [10]: 100%

O=C(CSc1nnc(-c2cccs2)n1-c1ccccc1)Nc1ccccc1
growth [1]: 61.3%
growth [2]: 99.7%
growth [3]: 53.5%
growth [4]: 96.7%
growth [5]: 56.3%
growth [6]: 80.1%
growth [7]: 89.9%
growth [8]: 84.2%
growth [9]: 33.2%
growth [10]: 61.9%

Cc1[nH]c(C(=O)Nc2ccccc2OCc2cccc(C(=O)NC3CCNC3)c2)c(Cl)c1Cl (stereo not given)
growth [1]: -0.792% (active)
growth [2]: -10% (active)
growth [3]: -37% (active)
growth [4]: 45.3%
growth [5]: 68.3%
growth [6]: 107%
growth [7]: 31.2%
growth [8]: -26.7% (active)
growth [9]: 87.6%
growth [10]: 67.1%

Cc1ccc2c(n1)C(=O)C(Cl)=C(Nc1cccc(C)c1C)C2=O
growth [1]: 6.7% (active)
growth [2]: -12.7% (active)
growth [3]: -3.5% (active)
growth [4]: -29% (active)
growth [5]: -97.6% (active)
growth [6]: 117%
growth [7]: -58.4% (active)
growth [8]: -97.8% (active)
growth [9]: -13% (active)
growth [10]: -5.45% (active)
